Records with an inconclusive call do not appear. The source made the active and inactive calls. Calls come from the whole dose curve; as a rule, active = well fitted inhibition curve with a large enough effect in the polarisation, with a control signal flat (not every such curve was filed as active); inconclusive = small, poorly fitted or top-dose-only effect, or effect the other way, or a change in a side signal; inactive = no such curve, though single readings can be large or run the other way; the % refers to the polarisation.
Test: Confirmation of Inhibitors Targeting the Menin-MLL Interaction in MLL Related Leukemias: Competition With Texas Red Labeled MLL-derived Mutant Peptide
Details: fluorescence polarization, Texas Red MLL peptide displacement; series mostly up to 94.6 µM
Summary of the method: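 FP competition using menin at 200 nM with Texas Red-labeled mutant MLL peptide (50 nM) plus fluorescein MLL-w.t. peptide (25 nM) in 50 mM Tris-HCl pH 7.5, 50 mM NaCl, 1 mM DTT, 0.05% BSA; compound added, 1 hr ambient; polarization read per label.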
Potency is the fitted concentration of half-maximal effect.

Potency, inactive:
O=C(CC(=O)c1ccccc1)Nc1cc(C(F)(F)F)ccc1Cl
O=[N+]([O-])c1ccc(S(=O)(=O)c2ccccc2)nc1
O=C(Nc1cccn(Cc2c(Cl)cccc2Cl)c1=O)c1c(Cl)cccc1Cl
CN(C)CCc1c[nH]c2ccc(CC3COC(=O)N3)cc12 (stereo not drawn)
Cc1nc(C)c(-c2ccc(SCc3ccccc3F)nn2)s1
O=C(O)CCC(=O)Nc1ccc(SSc2ccc(NC(=O)CCC(=O)O)cc2)cc1
O=C(Cn1c(=O)c2c3c(sc2n(Cc2ccccc2)c1=O)CCCC3)NCCO
CN[C@H]1[C@H](O)[C@@H](O[C@@H]2[C@H](O)[C@@H](O[C@H]3OC(CN)=CC[C@H]3N)[C@@H](N)C[C@H]2N)OC[C@@]1(C)O
O=C(CCn1nc(-c2ccccc2)ccc1=O)N1CCN(c2ccccn2)CC1
NC(=O)c1cc2ccccc2o/c1=N/NC(=O)c1cccc(F)c1
Cc1ccccc1-c1n[nH]c(=S)n1C
COc1ccc(CNC(=O)C(c2ccc(O)cc2)N(Cc2ccco2)C(=O)c2snc(C(N)=O)c2N)cc1 (stereo not drawn)
CN1CCN(CC(=O)c2ccccc2F)CC1
Cc1cc(C)c2c(=O)cc(C(=O)NCc3ccccc3)oc2c1
COc1ccc(-c2cc(=O)c3c(O)cc(O)c(-c4cc(-c5cc(=O)c6c(O)cc(O)cc6o5)ccc4OC)c3o2)cc1
O=C(Nc1nccs1)C(Br)C(Br)c1ccccc1 (stereo not drawn)
Cc1ccc(NS(=O)(=O)c2csc(C(N)=O)c2)cc1C
CC(=O)c1c(O)cc(O)cc1CC(=O)O
O=C1C(Cl)=C(NCCN2CCOCC2)C(=O)c2ncccc21
COc1cc(NC(=O)c2cccnc2)c(OC)cc1NC(=O)c1ccc(Br)cc1
Cc1c(F)cccc1NS(=O)(=O)c1ccc2c(c1)c(C)cc(=O)n2C
CCOC(=O)N1CCN(CCC(=O)c2ccc(Br)cc2)CC1
COc1ccc(NC(=O)NC2(C(=O)N3CCOCC3)CCCCC2)cc1
Cc1cc(N2CCOCC2)nc2ccc(Cl)cc12
COc1ccc(NC(=O)N2CC[C@@]3(CCCN(C(=O)c4csnn4)C3)C2)cc1

Potency, active:
CCN(CC)Cc1cc2[nH]c3c4ccc(Cl)cc4ncc3c2cc1OC 56.4 µM
O=C(C[N+]12CC[N+](CC(=O)c3ccc(F)cc3)(CC1)CC2)c1ccc(F)cc1 35.5 µM
O=C(CN1C(=O)/C(=C/c2cccc(Br)c2)SC1=S)NC1=NCCS1 17.8 µM
Cc1cc2c(N)cccc2nn1 141 µM
N=C1c2ccccc2CN1c1ccc(N2CCOCC2)c(S(=O)(=O)Nc2ccc(Cl)cc2)c1 141 µM
CCCC(c1nnnn1Cc1cccs1)N1CCN(C2CCCC2)CC1 (stereo not drawn) 112 µM
COc1ccccc1CC(=O)Nc1ccc(-c2noc(COc3ccc(Br)cc3)n2)cc1 71 µM
CCC(c1nnnn1Cc1ccc(F)cc1)N1CCN(C2CCCCC2)CC1 (stereo not drawn) 35.5 µM

— PubChem BioAssay AID2782 (National Center for Advancing Translational Sciences (NCATS), 2010)
